Source: PubChem (National Center for Advancing Translational Sciences (NCATS))
This is a sample that favours compounds with a hit; in the whole collection about 7.3% have one here.
SMN2 splice enh = enhancers of SMN2 splice variant expression. HEK293 SMN2-luciferase splicing reporter, luminescence, 30-36 h. Potency, µM (series often up to 46.1 µM), without a hit: top-dose activity change, positive = activation, most hits filed as activators. hit rate 2.8% among 210,000; also: % of control where 0% means no effect; nearly all actives have a fitted effect of over 55% in size
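qHTS luciferase splicing reporter: luminescence rises when SMN2 exon 7 is included in transfected HEK293 cells. Compound exposure lasted 30-36 h at 37C, with 4.5 mM final sodium butyrate as control, followed by a ONE-Glo read.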
FLuc counter = counter-screen for miR-21 project: firefly luciferase inhibitors or activators; P08659; purified FLuc, Km substrates, luminescence inhibition; Potency, µM (top dose mostly 57.5 µM), for the others: top-dose activity change, negative = inhibition, most hits filed as inhibitors; hit rate 6.9% among 360,000;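 also: plate controls were vehicle for no effect and reference inhibitor for full effect; nearly all actives have a fitted effect of over 55% in size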
Target sequence (P08659 whole entry, looked up): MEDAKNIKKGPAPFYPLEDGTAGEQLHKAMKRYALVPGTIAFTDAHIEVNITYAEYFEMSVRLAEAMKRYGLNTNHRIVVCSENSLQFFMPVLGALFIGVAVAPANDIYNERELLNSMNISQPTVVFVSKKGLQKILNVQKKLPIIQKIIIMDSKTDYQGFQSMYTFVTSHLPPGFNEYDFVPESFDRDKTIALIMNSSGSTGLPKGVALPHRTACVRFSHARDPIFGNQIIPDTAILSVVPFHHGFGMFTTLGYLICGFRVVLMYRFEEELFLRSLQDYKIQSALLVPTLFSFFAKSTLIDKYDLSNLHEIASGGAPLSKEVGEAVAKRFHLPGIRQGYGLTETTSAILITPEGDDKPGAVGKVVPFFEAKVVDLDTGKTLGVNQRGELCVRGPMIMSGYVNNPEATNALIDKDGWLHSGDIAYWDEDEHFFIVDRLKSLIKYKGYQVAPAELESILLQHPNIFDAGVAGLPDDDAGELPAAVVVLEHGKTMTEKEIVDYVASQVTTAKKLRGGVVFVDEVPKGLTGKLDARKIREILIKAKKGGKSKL
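Purified P. pyralis luciferase (10nM final) with 10uM D-luciferin and 10uM ATP (Km levels) in 50mM Tris acetate pH 7.5, 10mM Mg acetate, 0.01% Tween-20, 0.05% BSA; qHTS 6-point titration, ~60 µM downward; luminescence read.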
ELG1 genotox = inducers of genotoxicity in HEK293T ELG1-luciferase cells. Potency, µM (top dose mostly 46 µM), without a hit: top-dose activity change, positive = activation, hits mostly activators. hit rate 1.3% among 330,000. HEK293T ELG1-luciferase reporter, luminescence, 16 h; also: % of control where 0% means no effect; nearly all actives have a fitted effect of over 60% in size
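Luminescence read-out: rising ELG1-luciferase signal, reflecting elevated ELG1 protein under genetic stress, flags genotoxic compounds. Cells were treated for 16 hr at 37 °C before ONE-Glo detection.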
NPC1 prom act = NPC1 promoter activation | Potency, µM (doses to about 9.22 µM), without a hit: top-dose activation, hits mostly activators | hit rate 2.4% among 320,000 | Huh7 NPC1 promoter luciferase reporter, 24 h; also: % of control where 0% means no effect; nearly all actives have a fitted effect of over 60% in size
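Huh7 cells stably carrying NPC1 promoter–luciferase, plated in Opti-MEM with 10% FBS for 2 h, were exposed to compound in DMSO for 24 h at 37 °C; luciferase reagent was added for 10 min and luminescence read.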
Rab9 promoter act = activates the Rab9 promoter. Huh7 Rab9 promoter-luciferase reporter, luminescence, 24 h. Potency, µM (doses to about 9.22 µM), inactives show top-dose activation, negative = inhibition, usual class: activators. hit rate 2.8% among 320,000; also: % of control where 0% means no effect; nearly all actives have a fitted effect of over 60% in size
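Rab9 promoter-driven luciferase in stably transfected Huh7 cells; 1500 cells/well rested 2 h, exposed to compound in DMSO for 24 h at 37 °C, 5% CO2. Luminescence read 10 min after adding luciferase reagent at ambient temperature.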
p53 reactivator = re-activators of mutant p53; H1299 p53-A138V BP100-luciferase reporter, luminescence, 24 h; AID 504706; hit rate 0.063% among 320,000; Potency, µM (top dose mostly 92.2 µM), for the others: top-dose activity change, positive = activation, most hits filed as activators; also: % of control where 0% means no effect; nearly all actives have a fitted effect of over 45% in size
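H1299 (p53-null), stable ts p53-A138V + BP100-Luc; 1000 cells/well, Opti-MEM/10% FBS; cpd 4 pt, 1:5; 24 h, 37 deg C, 5% CO2; detection reagent 10 min RT; luminescence.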
An asterisk follows results filed as active; [ ] = dose if it differs, or a comment. Calls follow the shape of the dose curve; as a rule, active = well fitted curve in the direction sought with a large enough effect; inconclusive = small, poorly fitted or top-dose-only effect, or another doubt; inactive = no such curve, though single readings can be large; an effect the other way counts as inactive or inconclusive. Potency is read from the fitted curve at half-maximal effect.

`CCc1ccccc1OCC(=O)Nc1cccc(S(=O)(=O)NC2=NCCC2)c1` gave FLuc counter 19µM*, ELG1 genotox 1%, NPC1 prom act 2%, Rab9 promoter act 1% and p53 reactivator -3%.
Cc1cccc(N(C)C(=O)c2cc3cc4ccc(C)cc4nc3o2)c1 was read as SMN2 splice enh 8.9µM*, FLuc counter 15µM*, ELG1 genotox 21µM*, NPC1 prom act -3%, Rab9 promoter act 13% and p53 reactivator 3%.
`COc1cc(C)ccc1OCc1cc(C(=O)NCc2ccncc2)no1` gave FLuc counter 12µM*, ELG1 genotox 18µM*, NPC1 prom act 2.8µM*, Rab9 promoter act 2µM* and p53 reactivator inconclusive.
`COc1ccc2c(Cl)c(C(=O)N/N=C/c3cccnc3)sc2c1` gave FLuc counter inconclusive, ELG1 genotox -3%, NPC1 prom act -1%, Rab9 promoter act -1% and p53 reactivator -1%.
For Cn1nccc1C(=O)NC(=S)Nc1sc2c(c1C#N)CCCCC2 the results were SMN2 splice enh 15%, FLuc counter 3.8µM*, ELG1 genotox 14%, NPC1 prom act inconclusive, Rab9 promoter act inconclusive and p53 reactivator inconclusive.
For c1ccc(Cn2nnc3c(N4CCN(Cc5ccc6c(c5)OCO6)CC4)ncnc32)cc1 the results were FLuc counter 3%, ELG1 genotox -16%, NPC1 prom act 1%, Rab9 promoter act -3% and p53 reactivator -4%.
Screening CCc1ccc(OCCCC(=O)NCc2ccccc2)cc1 returned SMN2 splice enh 9%, FLuc counter -16%, ELG1 genotox 2%, NPC1 prom act -2%, Rab9 promoter act 0% and p53 reactivator -5%.
Cc1csc(NC(=O)c2ccc[nH]c2=O)n1 was read as FLuc counter 17µM*, ELG1 genotox 16µM*, NPC1 prom act 4µM* and Rab9 promoter act 3.5µM*.
`CC(=O)Nc1ccc(Nc2ccccc2)cc1` gave FLuc counter -21%, ELG1 genotox 7%, NPC1 prom act 2%, Rab9 promoter act 2% and p53 reactivator 16%.
For COc1cc(-c2noc(CCC(N)=O)n2)cc(OC)c1OC the results were SMN2 splice enh 5%, FLuc counter 0%, ELG1 genotox -1%, NPC1 prom act -3%, Rab9 promoter act -7% and p53 reactivator -12%.
Screening O=c1c2ccccc2nc(/C=C/c2cccc(Br)c2)n1CCCO returned FLuc counter -16%, ELG1 genotox -8%, NPC1 prom act -8%, Rab9 promoter act -4% and p53 reactivator -2%.
For CSc1n[nH]c(-c2ccc(C(F)(F)F)cc2)n1 the results were FLuc counter 17µM*, ELG1 genotox inconclusive, NPC1 prom act inconclusive, Rab9 promoter act inconclusive and p53 reactivator 5%.
`Cc1ccc(CSc2ncc(Cl)c(C(=O)Nc3nc4ccc(C)cc4s3)n2)cc1` gave SMN2 splice enh 2% and FLuc counter -16%.
`Cc1cc(-c2cccs2)n[nH]1` gave SMN2 splice enh 18%, FLuc counter 3%[2.3 µM], ELG1 genotox 1%, NPC1 prom act 2%, Rab9 promoter act 3% and p53 reactivator inconclusive.
`CN(C)c1ccc(CNc2ccc3c(c2)ncn3C)cc1` gave SMN2 splice enh -13%, FLuc counter inconclusive, ELG1 genotox inconclusive, NPC1 prom act -1%, Rab9 promoter act -6% and p53 reactivator inconclusive.
O=C(c1cc(-c2ccc(Br)cc2)on1)N1CCOCC1 was read as FLuc counter 1.9µM*, ELG1 genotox 3.7µM*, NPC1 prom act 0.32µM*, Rab9 promoter act 0.32µM* and p53 reactivator inconclusive.
CC(C)(CC(=O)O)Cc1nc(-c2ccc(Cl)cc2)no1 was read as SMN2 splice enh 7%, FLuc counter 27µM*, ELG1 genotox inconclusive, NPC1 prom act 16%, Rab9 promoter act 3% and p53 reactivator 20%.
`CCc1cccc(NC(=O)CN(C)S(=O)(=O)c2ccc3c(c2)n(C)c(=O)c(=O)n3C)c1` gave SMN2 splice enh -5% and FLuc counter 3%.
`O=C(Nc1nccs1)c1ccc(-c2ccc(Cl)cc2Cl)o1` gave SMN2 splice enh 14µM*, FLuc counter 0.85µM*, ELG1 genotox inconclusive, NPC1 prom act 3.5µM*, Rab9 promoter act 3.2µM* and p53 reactivator inconclusive.
`COc1cccc(OCc2cc(C(=O)N3CCN(C(C)=O)CC3)no2)c1` gave FLuc counter inconclusive, ELG1 genotox inconclusive, NPC1 prom act inconclusive, Rab9 promoter act 3.2µM* and p53 reactivator 14%.
For O=C(NNC(=S)NCc1ccco1)c1ccc(Cl)s1 the results were SMN2 splice enh -14%, FLuc counter 5%, ELG1 genotox -7%, NPC1 prom act -5%, Rab9 promoter act -3% and p53 reactivator 3%.
`Cc1nc(-c2cccc(NC(=O)c3ccc(-n4nccc4C)cc3)c2)cs1` gave FLuc counter 4.8µM*, ELG1 genotox -8%, NPC1 prom act 12%, Rab9 promoter act 10% and p53 reactivator 34%.
Screening Cc1nn(-c2ccc(N3CCCCC3)nn2)c(C)c1CCC(=O)NCc1ccccc1 returned FLuc counter -23%.
COc1ccccc1-c1ccc(SCC(=O)NC2CCCC2)nn1 was read as FLuc counter 0%, ELG1 genotox 16%, NPC1 prom act -2%, Rab9 promoter act 1% and p53 reactivator 8%.
CS(=O)(=O)N1CCc2cc(C(=O)Nc3ccc(Cl)cc3)ccc21 was read as FLuc counter inconclusive, ELG1 genotox 9%, NPC1 prom act inconclusive and Rab9 promoter act inconclusive.
Screening COc1cc(/C=N/N2CCOCC2)ccc1OCc1ccc(Cl)cc1 returned SMN2 splice enh 11µM*, FLuc counter 11µM*, ELG1 genotox inconclusive, NPC1 prom act -3%, Rab9 promoter act 17% and p53 reactivator 1%.
`CCOc1cc(C=O)ccc1OCC(=O)N1CCCC1` gave FLuc counter 2%, ELG1 genotox 0%, NPC1 prom act -10%, Rab9 promoter act -3% and p53 reactivator 1%.
`O=C(NC1=NCCS1)Nc1ccccc1` gave SMN2 splice enh 10µM*, FLuc counter 9.5µM*, ELG1 genotox inconclusive, NPC1 prom act 1.4µM*, Rab9 promoter act 1.4µM* and p53 reactivator 3%.
For CC(C)(C)C(=O)/C=C(N)/C=C/c1ccccc1 the results were SMN2 splice enh 14%, FLuc counter 12µM*, ELG1 genotox inconclusive, NPC1 prom act inconclusive, Rab9 promoter act 7% and p53 reactivator inconclusive.
`Fc1ccc(-n2nnc(-c3cccnc3Cl)n2)cc1` gave FLuc counter 2.4µM*, ELG1 genotox 5.8µM*, NPC1 prom act 1.6µM*, Rab9 promoter act 0.35µM* and p53 reactivator inconclusive.
